In PubChem BioAssay (NCATS) one finds Potency and activity (max response) data, which are given here for 40 compounds.

Where “and” joins values, the source holds several entries; their conditions need not be identical. Identical values can stand only once. Results filed as inconclusive are left out. Values without a mark were called inactive. Calls of active or inactive are those of the source. Calls come from the whole dose curve; as a rule, active = well fitted cell-killing curve with a large enough effect; inconclusive = small, poorly fitted or top-dose-only effect; inactive = flat fitted curve, though single readings scatter.
% is set by controls: 0 for no effect and ±100 for the full control effect.

A short description of the experiment: Cellular viability qHTS for adrenocortical cancer (ACC) cell line SW-13 (AID 1963989).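 For activity (max response): cells grown in serum-free medium with ITS supplement.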 Note: nearly all actives have a fitted effect of over 65% in size. The following applies: SW-13 ACC cells viability, CellTiter-Glo, 48 h; activity (max response): hits give low values. The text has this: PI: Naris Nilubol, MD Surgical Oncology Program, National Cancer Institute (NCI) National Institute of Health (NIH), Bethesda, Maryland Adrenocortical cancer (ACC) is a rare malignancy with poor survival outcomes and few treatment options. Currently, mitotane is the only FDA-approved therapy for ACC. Although adjuvant radiation therapy is rarely utilized, it has the potential to improve survival in select cases. Through a quantitative high-throughput drug screen (qHTS), we identified auranofin (AF), a thioredoxin reductase (TXNRD) inhibitor, as a promising candidate drug. This study aims to evaluate whether AF can enhance the efficacy of radiation therapy in the treatment of ACC. Two human ACC cell lines, SW-13 and NCI-H295R, were screened using the National Center for Advancing Translational Sciences (NCATS) Pharmaceutical Collection (NPC) and the Mechanism Interrogation PlatE (MIPE) library (~4,991 compounds). CellTiter-Glo (Cat # G7570, Promega, Madison, WI) was utilized to measure cell viability. Described herein are the results of the corresponding viability assay.
PROTOCOL TABLE (as described by Inglese J, Shamu CE and Guy RK. 2007) SEQUENCE No. (e.g., 1, 2, 3, etc.); […] (e.g., Cells, Incubation, Reagent, etc.); VALUE; DESCRIPTION. 1; Cells; 5 uL; white, solid-bottom, 1536-well tissue-culture treated plates. 2; Time; overnight culture at 37C with 5% CO2. 3; Compounds and control; 23 nL; Kalypsis pin tool (Wako USA) equipped with a 1536-well pin head to transfer to the assay plates. 4; Time; 48 hours; 37C with 5% CO2. 5; Reagent; 4 uL; CellTiter-Glo luminescent substrate mix. 6; Time; 20 min at room temperature. 7; Detection; Luminescence; ViewLux plate reader NOTES (numbers refer to Sequence numbers above) 1. SW13 cells were harvested from a T175 flask and resuspended in ITS-supplemented DMEM serum-free medium at a concentration of 300 000 cells/mL. Then 5 uL of resuspended cells were dispensed into each well of white, solid-bottom, 1536-well tissue-culture-treated plates using a multidrop combi dispenser. The plates were covered with stainless steel gasket lids. 2-3. The plates were cultured overnight at 37C with 5% CO2. Twenty-three nL of compounds (eight selected concentrations from the NPC / MIPE) or positive control (10 mM stock of bortezomib) in DMSO was transferred to each well of the assay plate using a pin tool (Kalypsys, San Diego, CA, USA). The final concentration of the compounds in the 5 uL assay volume ranged from 0.5 nM to 46 uM. 4-6. After 48 hours of incubation at 37C and 5% CO2, 4 uL of CellTilter-Glo luminescent substrate mix (Promega, Madison, WI, USA) was added to each well. Then the plates were incubated for 20 minutes at room temperature. 7. After incubation, luminescence was measured using a ViewLux plate reader (PerkinElmer, Waltham, MA, USA) with a clear filter was used to measure the number of metabolically competent cells. To determine compound activity in the qHTS assay, the titration-response data for each sample was plotted and modeled by a four-parameter logistic fit yielding IC50 and efficacy (maximal response) values. […] REFERENCES: Inglese J, Shamu CE and Guy RK, Reporting data from high throughput screening of small molecule libraries, Nature Chemical Biology, 2007, 3(8): 438-441. doi.org/10.1038/nchembio0807-438.
Background: qHTS replaces the single test concentration by a dilution series.
Consider `NC(=O)Nc1cc(-c2cccc(F)c2)sc1C(=O)N[C@H]1CCCNC1`, for which the Potency was 1.78 µM (active).
`Oc1ccccc1C=NCc1ccccc1`: the activity (max response) was 6.8%.
`CC(=O)N1CCC[C@H]1C(=O)N[C@@H](Cc1cnc[nH]1)C(=O)N[C@@H](CO)C(=O)N[C@@H](CS)C(=O)N[C@@H](CC(N)=O)C(N)=O`: the activity (max response) is -17.6%.
Still for that read-out and setting: the figure for `Cn1ncc(Cl)c1-c1cc(C(=O)N[C@H](CN)Cc2cccc(F)c2)sc1Cl` is -8.31%; for `O=c1cc(-c2ccccc2)oc2cc(O)c(O)c(O)c12` it is -15.6%.
On to `Nc1ccc2cc3ccc(N)cc3nc2c1`, for which the Potency is 6.51 µM (active).
As for `Cc1ccc(-c2ncn(-c3ccc(Nc4nccc(-c5cccc(N6CCOCC6)c5)n4)cc3)n2)cn1`, the activity (max response) is 11.5%.
On to `O=c1[nH]c(=O)n(C2CCCO2)cc1F` (stereo not given), for which the activity (max response) is 4.88%.
As for `Cc1ccc(S(=O)(=O)NC(=O)NN2CC3CCCC3C2)cc1` (stereo not given), the activity (max response) is 5.83% and 9.36%.
With `NCC[C@H](O)C(=O)N[C@@H]1C[C@H](N)[C@@H](O[C@H]2O[C@H](CN)[C@@H](O)[C@H](O)[C@@H]2O)[C@H](O)[C@@H]1O[C@H]1O[C@H](CO)[C@@H](O)[C@H](N)[C@@H]1O`, the activity (max response) is 11.7%.
The same measure, in the same setting: to `COC(=O)c1cc(S(N)(=O)=O)ccc1OC` belongs 6.75%.
Consider `CNC(=O)c1ccccc1Nc1nc(Nc2ccc(N3CCOCC3)cc2OC)ncc1Cl`, for which the Potency is 5.62 µM (active).
Consider `Cc1ccc(S(=O)(=O)NC(=O)NC2CCCCC2)cc1`, for which the activity (max response) is 8.41%.
With `OC(Cn1cncn1)(Cn1cncn1)c1ccc(F)cc1F`, the activity (max response) is 1.07% and 11%.
For `Cc1cnc(Nc2ccc(OCCN3CCCC3)cc2)nc1Nc1cccc(S(=O)(=O)NC(C)(C)C)c1`, the Potency was 12.6 µM (active).
Take `CC(=O)OCC(=O)[C@@]1(O)CCC2C3CCC4=CC(=O)CC[C@]4(C)C3[C@@H](O)C[C@@]21C` (stereo not given in full): the activity (max response) was -1.87%.
The same measure, in the same setting: the figure for `N#C[C@H]1C[C@H]2C[C@@H]2N1C(=O)[C@@H](N)C12CC3CC(CC(O)(C3)C1)C2` is 11.7%.
On the same count and under the same terms, to `CC(=O)NCCCCCC(=O)O` belongs -2.94%.
Take `COc1ccc(Cl)c(Nc2nc3ccccc3nc2NS(=O)(=O)c2cccc(NC(=O)C(C)(C)N)c2)c1`: the Potency is 25.1 µM (active).
For the compound `CC(C(=O)O)c1ccc2c(c1)CC(=O)c1ccccc1S2` (stereo not given), the activity (max response) is -16.4% and 14.9%.
As to `O=C1Nc2ccc(Cl)cc2[C@@](C#CC2CC2)(C(F)(F)F)O1`, the Potency was 18.4 µM (active) and 25.1 µM (active).
Same read-out and setting: to `CC1=C2C[C@H]3[C@@H](CC[C@@H]4C[C@H](NS(C)(=O)=O)CC[C@@]43C)[C@@H]2CC[C@@]2(C1)O[C@@H]1C[C@H](C)CN[C@H]1[C@H]2C` belongs 25.1 µM (active).
Consider `CC(C)N(C[C@H]1O[C@@H](n2cnc3c(N)ncnc32)[C@H](O)[C@@H]1O)C1CC(CCc2nc3ccc(C(C)(C)C)cc3[nH]2)C1` (stereo not given in full), for which the activity (max response) is 7.65%.
The same measure, in the same setting: to `CC1(C)[C@@H]2CC[C@@]1(C)C(=O)C2` belongs 10.1%.
As to `O=C(NOCCO)c1cc(CN2OCCCC2=O)c(F)c(F)c1Nc1ccc(I)cc1F`, the Potency was 7.08 µM (active).
As for `CCc1cccc2c3c([nH]c12)[C@@](CC)(CC(=O)O)OCC3`, the activity (max response) is -21.1%.
Same read-out and setting: to `CO/N=C(\C(=O)O)c1csc(NC(=O)CCl)n1` belongs 13%; to `Clc1ccc2c(N3CCN(CCCN4CCN(c5ccnc6cc(Cl)ccc56)CC4)CC3)ccnc2c1`, -23.4%; to `C[C@]12CC[C@H](O)CC1=CC[C@@H]1[C@@H]2CC[C@]2(C)C(c3cccnc3)=CC[C@@H]12`, 2.71%.
In the case of `NC(=O)N1c2ccccc2CC(=O)c2ccccc21`, the activity (max response) is 10.8%.
On the same count and under the same terms, the figure for `CC(Cc1ccc(O)c(O)c1)(NN)C(=O)O` (stereo not given) is 0.463%.
The same measure, in the same setting: the figure for `CC1CC(OC(=O)c2ccccc2O)CC(C)(C)C1` (stereo not given) is 10.4%.
Same read-out and setting: the figure for `Cc1cc(O)cc2c1O[C@](C)(CCC[C@H](C)CCC[C@H](C)CCCC(C)C)CC2` is 7.62%; for `O=C(O)Cc1ccc(OCCNC[C@H](O)c2ccccc2)cc1` it is 0.46%; for `NCC1CCC(C(=O)O)CC1` (stereo not given) it is 10.7%.
For the compound `FC(F)(F)C(Cl)Br` (stereo not given), the activity (max response) is -8.02%.
As for `Cc1onc(-c2ccccc2Cl)c1C(=O)N[C@@H]1C(=O)N2[C@@H]1SC(C)(C)[C@@H]2C(=O)O`, the activity (max response) was 0.896%.
The same measure, in the same setting: to `O=C(Nc1cccnc1)c1cc(-c2ccnc(F)c2)ccc1OCc1ccccc1` belongs 13.4%; to `C[C@H](CCC(=O)O)[C@H]1CC[C@H]2[C@@H]3[C@H](O)C[C@@H]4C[C@H](O)CC[C@]4(C)[C@H]3CC[C@]12C`, -16.1%.
On the same count and under the same terms, the figure for `N=C(N)c1ccc2nc(-c3cc(CC(=O)N[C@@H](CC(=O)O)C(=O)O)cc(-c4cc(S(N)(=O)=O)ccc4O)c3O)[nH]c2c1` is 10.3%.
